Columns and labels:
Experiment in all cases: PBM binding z-score (relative to random genomic background probes); higher = stronger binding; sequences stand for … in GC…GCGATTGACAGCGTAGAATGAAGG
[1] = test system: FXR:RXRa (NR concentration 270 nM, RXRa partner concentration 90 nM)
Procedure, shortened: (§1)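 Ligand-free nuclear receptor dimers were bound for 1 h to custom Agilent 4×180K protein-binding microarrays. Detection used antibodies against each partner (one per run). Binding z-scores rest on regression-normalized fluorescence, with random background probes as the reference.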

[2] = test system: LXRa:RXRa (NR concentration 270 nM, RXRa partner concentration 90 nM)
Procedure, shortened: as §1

[3] = test system: LXRa homodimer (NR concentration 270 nM)
Procedure, shortened: as §1

[4] = test system: LXRb:RXRa (NR concentration 270 nM, RXRa partner concentration 90 nM)
Procedure, shortened: as §1

[5] = test system: LXRb homodimer (NR concentration 270 nM)
Procedure, shortened: as §1

[6] = test system: PPARa:RXRa (NR concentration 270 nM, RXRa partner concentration 90 nM)
Procedure, shortened: as §1

[7] = test system: PPARg:RXRa (NR concentration 180 nM, RXRa partner concentration 90 nM)
Procedure, shortened: as §1

[8] = test system: PPARg:RXRa 270nM:90nM, anti-RXR (NR concentration 270 nM, RXRa partner concentration 90 nM)
Procedure, shortened: as §1

[9] = test system: PPARg:RXRa 30nM:10nM, anti-RXR (NR concentration 30 nM, RXRa partner concentration 10 nM)
Procedure, shortened: as §1

[10] = test system: PPARg:RXRa 90nM:30nM, anti-RXR (NR concentration 90 nM, RXRa partner concentration 30 nM)
Procedure, shortened: as §1

[11] = test system: PPARg:RXRa DBDmut IVT, anti-RXR (DBD mutation: RXRa K156A/R161A, NR concentration 270 nM, RXRa partner concentration 90 nM)
Procedure, shortened: as §1

[12] = test system: PPARg:RXRa IVT, anti-PPARg (NR concentration 270 nM, RXRa partner concentration 90 nM)
Procedure, shortened: as §1

[13] = test system: PPARg DBDmut:RXRa IVT, anti-PPARg (DBD mutation: PPARg1 K132A/R137A, NR concentration 270 nM, RXRa partner concentration 90 nM)
Procedure, shortened: as §1

[14] = test system: PPARg DBDmut IVT, anti-PPARg (DBD mutation: PPARg1 K132A/R137A, NR concentration 270 nM)
Procedure, shortened: as §1

[15] = test system: PPARg homodimer (NR concentration 180 nM)
Procedure, shortened: as §1

[16] = test system: PXR:RXRa (NR concentration 270 nM, RXRa partner concentration 90 nM)
Procedure, shortened: as §1

[17] = test system: PXR homodimer (NR concentration 270 nM)
Procedure, shortened: as §1

[18] = test system: RARa:RXR (NR concentration 270 nM, RXRa partner concentration 90 nM)
Procedure, shortened: as §1

[19] = test system: RARa homodimer (NR concentration 270 nM)
Procedure, shortened: as §1

[20] = test system: RARb:RXRa (NR concentration 270 nM, RXRa partner concentration 90 nM)
Procedure, shortened: as §1

| Sequence | PBM binding z-score [1] | PBM binding z-score [2] | PBM binding z-score [3] | PBM binding z-score [4] | PBM binding z-score [5] | PBM binding z-score [6] | PBM binding z-score [7] | PBM binding z-score [8] | PBM binding z-score [9] | PBM binding z-score [10] | PBM binding z-score [11] | PBM binding z-score [12] | PBM binding z-score [13] | PBM binding z-score [14] | PBM binding z-score [15] | PBM binding z-score [16] | PBM binding z-score [17] | PBM binding z-score [18] | PBM binding z-score [19] | PBM binding z-score [20] |
| --- | --- | --- | --- | --- | --- | --- | --- | --- | --- | --- | --- | --- | --- | --- | --- | --- | --- | --- | --- | --- |
| CCTGCTGGGCCAAAGGTCATTGATTCCAATGCTC | 5.24 | 5.14 | 3.92 | 4.66 | 0.872 | 5.78 | 9.98 | 8.99 | 8.27 | 9.45 | 1.56 | 4.42 | -0.0348 | 0.037 | 3.9 | 5.43 | 1.15 | 6.18 | 0.602 | 4.63 |
| CGGACTAGGTCATTGACAGGACAGTGAATAGTAA | 3.76 | 2.45 | 0.229 | 1.86 | -0.21 | 4.05 | 6.69 | 5.73 | 2.87 | 4.89 | 7.36 | 7.62 | 1.48 | 0.689 | 1.1 | 1.6 | 0.0677 | 2.12 | 0.305 | 3.53 |
| CCGAGTAGGTTATGGGGCACTCAGGCAACGGTGA | 0.104 | 0.294 | -0.464 | 0.136 | -0.707 | 2.08 | 3.55 | 4.33 | 2.45 | 4.11 | 3.14 | 3.7 | -0.555 | -0.9 | 0.446 | -0.0743 | -0.0972 | 0.214 | -0.134 | 1.15 |
| ATACCACGGTGATCGTGAGGTCGTTGATACTAAC | 1.06 | 0.834 | 0.899 | 0.931 | -0.0132 | 0.958 | 0.3 | 0.0838 | -0.0631 | 0.19 | -0.0691 | 0.808 | 0.255 | 0.824 | 0.823 | 1.6 | 0.891 | 1.57 | 0.137 | 0.885 |
| TCTCGGAGGACACGAAAGGTCAGAGGTCGACATC | 3.84 | 4.45 | 3.58 | 4.14 | 0.107 | 4.5 | 3.27 | 4.29 | 3.24 | 3.74 | 1.89 | 2.44 | -0.583 | -0.569 | 2.83 | 5.34 | 0.827 | 6.51 | 1.05 | 4.57 |
| CGAACTAGGTTATCCAGGACAGTGAATACATTGA | 0.556 | 0.403 | 0.239 | 0.204 | -0.168 | 2.31 | 2.82 | 2.24 | 0.585 | 1.4 | 6.42 | 5.96 | 0.89 | 0.666 | 0.877 | 0.173 | 0.527 | 0.654 | 0.298 | 0.828 |
| AGATTGAGGTTATACGTAGATCAGGGAAGAAAGT | 1.82 | 1.79 | 0.26 | 1.37 | 0.202 | 2.91 | 1.21 | 1.56 | 0.644 | 1.05 | 2.54 | 1.38 | 1.05 | 1.23 | 0.726 | 1.23 | 0.75 | 1.7 | 0.422 | 1.28 |
| GCTTACGGGTCAAATGTTATAGCATGAATAGAAT | 6.7 | 4.31 | 0.0219 | 4.11 | 0.827 | 5.85 | 6.74 | 6.08 | 3.81 | 5.84 | 4.4 | 4.44 | 1.56 | 1.2 | 2.47 | 3.34 | -0.148 | 4.24 | 0.995 | 3.88 |
| TCTTGTACATCAACAGGAGGTTAAGAAAGATCGA | 0.517 | 1.37 | 0.452 | 1.13 | 0.442 | 1.16 | 0.195 | 1.36 | 3.01 | 1.9 | 1.52 | 0.927 | 1.32 | 1.51 | -0.544 | 0.873 | 0.161 | 1.09 | 0.409 | 0.66 |

From the supplement of paper PMC6555819
